According to PubChem BioAssay (EPA / NIEHS):
Activity calls are given as the source filed them. The calls were made as follows: active = hit-call score of the fitted dose curve at least 0.9, where 1 is the maximum; inactive = score below 0.9.

How the values were obtained:
[1] = read-out: Matrix Metallopeptidase 9 (MMP9), MMP9 (gene 4318); assay: BSK_KF3CT_MMP9: BioMAP Diversity Plus: KF3CT Assay for Matrix Metallopeptidase 9 (MMP9) Biomarker Activity (AID 2283074); settings: primary human keratinocytes with fibroblasts; actives raise or lower the signal
How it was run: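 MMP-9 quantified by ELISA after 24 h chemical treatment of primary human skin keratinocyte/fibroblast co-cultures; gain or loss fitted against DMSO, with parallel SRB staining (0.1% SRB, 560 nm) for overt cytotoxicity.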

[2] = read-out: urokinase plasminogen activator (uPA), PLAU (gene 5328); assay: BSK_KF3CT_uPA: BioMAP Diversity Plus: KF3CT Assay for urokinase plasminogen activator (uPA) Biomarker Activity (AID 2283075); settings: primary human keratinocytes with fibroblasts; actives raise or lower the signal
How it was run: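 ELISA read-out of uPA 24 h after dosing human skin keratinocytes co-cultured with foreskin fibroblasts. Signal change fitted both ways relative to DMSO; sulforhodamine B on parallel cultures marks overt cytotoxicity.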

CD40, CD40 (gene 958) [3] = assay: BSK_LPS_CD40: BioMAP Diversity Plus: LPS Assay for CD40 Biomarker Activity (AID 2283076); settings: primary human HUVEC with PBMC; actives raise or lower the signal
How it was run: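 HUVEC plus PBMC co-culture stimulated with LPS; CD40 quantified by ELISA 24 h after compound dosing. Fitting was bidirectional relative to DMSO. SRB staining of parallel cultures flagged overt cytotoxicity.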

[4] = read-out: E-selectin (Homo sapiens) (UniProt P16581); assay: BSK_LPS_Eselectin: BioMAP Diversity Plus: LPS Assay for Eselectin Biomarker Activity (AID 2283077); settings: primary human HUVEC with PBMC; actives raise or lower the signal
How it was run: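 Human umbilical vein endothelial cells co-cultured with PBMC under LPS stimulation; cell-surface E-selectin measured by ELISA 24 h after dosing. Change in either direction versus DMSO, with SRB total-protein staining in parallel cultures for cytotoxicity.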

[5] = read-out: Interleukin-8 (IL8), CXCL8 (gene 3576); assay: BSK_LPS_IL8: BioMAP Diversity Plus: LPS Assay for Interleukin-8 (IL8) Biomarker Activity (AID 2283078); settings: primary human HUVEC with PBMC; actives raise or lower the signal
How it was run: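 Human umbilical vein endothelial cells co-cultured with PBMC, LPS-stimulated, exposed to compound for 24 h. IL-8 quantified by ELISA; fitted in both directions against DMSO, with SRB total-protein staining of parallel cultures for cytotoxicity.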

[6] = BSK_LPS_SRB: Viability Assessment in the BioMAP Diversity Plus: LPS Assay (AID 2283079); settings: primary human HUVEC with PBMC;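 also: total protein by sulforhodamine B absorbance as a cytotoxicity measure; measured one day after compound addition; fitted in both directions against DMSO so loss or gain of signal counts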
How it was run: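 Co-culture of human umbilical vein endothelial cells and PBMC, read 24 h after dosing. Total protein by 0.1% SRB staining after 10% TCA fixation, absorbance at 560 nm; bidirectional fit against DMSO.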

[7] = read-out: Interleukin-1 alpha (IL1a), IL1A (gene 3552); assay: BSK_LPS_IL1a: BioMAP Diversity Plus: LPS Assay for Interleukin-1 alpha (IL1a) Biomarker Activity (AID 2283080); settings: primary human HUVEC with PBMC; actives raise or lower the signal
How it was run: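 Human umbilical vein endothelial cells co-cultured with PBMC and stimulated with LPS; IL-1a measured by ELISA 24 h after dosing. Bidirectional fitting against DMSO; cytotoxicity checked by SRB staining in parallel cultures.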

[8] = read-out: Monocyte Chemoattractant Protein-1 (MCP1), CCL2 (gene 6347); assay: BSK_LPS_MCP1: BioMAP Diversity Plus: LPS Assay for Monocyte Chemoattractant Protein-1 (MCP1) Biomarker Activity (AID 2283081); settings: primary human HUVEC with PBMC; actives raise or lower the signal
How it was run: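 Human umbilical vein endothelial cells co-cultured with PBMC, LPS-stimulated; secreted MCP-1 measured by ELISA 24 h after compound addition. Bidirectional curve fitting against DMSO baseline; SRB total-protein staining in parallel cultures for cytotoxicity.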

[9] = BSK_LPS_PGE2: BioMAP Diversity Plus: LPS Assay for Prostaglandin E2 (PGE2) Biomarker Activity (AID 2283082); settings: primary human HUVEC with PBMC; actives raise or lower the signal
How it was run: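 Compounds were added to the LPS co-culture of endothelium and PBMC, and PGE2 was measured by ELISA after 24 h. Responses in either direction were fitted with DMSO as baseline.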

[10] = read-out: Macrophage colony-stimulating factor (MCSF), CSF1 (gene 1435); assay: BSK_LPS_MCSF: BioMAP Diversity Plus: LPS Assay for Macrophage colony-stimulating factor (MCSF) Biomarker Activity (AID 2283083); settings: primary human HUVEC with PBMC; actives raise or lower the signal
How it was run: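 HUVEC–PBMC co-culture, M-CSF measured by ELISA 24 h after chemical dosing. Fitted in both directions relative to DMSO as negative control; overt cytotoxicity assessed by SRB total-protein staining in parallel cultures.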

[11] = read-out: Tissue Factor, F3 (gene 2152); assay: BSK_LPS_TissueFactor: BioMAP Diversity Plus: LPS Assay for Tissue Factor Biomarker Activity (AID 2283084); settings: primary human HUVEC with PBMC; actives raise or lower the signal
How it was run: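 Human umbilical vein endothelial cells co-cultured with PBMC were dosed with compound. Cell-surface CD142 was measured by ELISA 24 h later. Activity was fitted bidirectionally against DMSO, with SRB total-protein staining in parallel cultures for cytotoxicity.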

[12] = read-out: Tumor necrosis factor (Homo sapiens) (UniProt P01375); assay: BSK_LPS_TNFa: BioMAP Diversity Plus: LPS Assay for Tumour Necrosis Factor alpha (TNFa) Biomarker Activity (AID 2283085); settings: primary human HUVEC with PBMC; actives raise or lower the signal;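 as to AC50: TNFa protein level quantified by ELISA in the co-culture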
How it was run: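 Cells (umbilical vein endothelium plus peripheral blood mononuclear cells) were dosed with chemical, incubated 24 h, then TNFa was quantified by ELISA; values derive from bidirectional fitting with DMSO as baseline.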

[13] = read-out: Vascular cell adhesion molecule 1 (VCAM1), VCAM1 (gene 7412); assay: BSK_LPS_VCAM1: BioMAP Diversity Plus: LPS Assay for Vascular cell adhesion molecule 1 (VCAM1) Biomarker Activity (AID 2283086); settings: primary human HUVEC with PBMC; actives raise or lower the signal
How it was run: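 Cells are dosed in an LPS-stimulated endothelial/mononuclear co-culture and, after 24 h, VCAM-1 is quantified by ELISA. Activity in either direction is fitted relative to the DMSO negative control.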

CD38, CD38 (gene 952) = assay: BSK_SAg_CD38: BioMAP Diversity Plus: SAg Assay for CD38 Biomarker Activity (AID 2283087); settings: primary human HUVEC with PBMC; actives raise or lower the signal
How it was run: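 CD38 quantified by ELISA (fluorescence) in a superantigen-activated endothelial cell–PBMC co-culture at 24 h post-dose. Activity fitted in both directions relative to DMSO; parallel SRB and Alamar Blue cytotoxicity read-outs.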

CD40, CD40 (gene 958) [14] = assay: BSK_SAg_CD40: BioMAP Diversity Plus: SAg Assay for CD40 Biomarker Activity (AID 2283088); settings: primary human HUVEC with PBMC; actives raise or lower the signal
How it was run: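 HUVEC plus PBMC co-culture, superantigen-activated, with CD40 read by ELISA 24 h after dosing. Curves fitted in both directions against DMSO. Overt cytotoxicity checked by parallel SRB total-protein staining.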

CD69, CD69 (gene 969) = assay: BSK_SAg_CD69: BioMAP Diversity Plus: SAg Assay for CD69 Biomarker Activity (AID 2283089); settings: primary human HUVEC with PBMC; actives raise or lower the signal
How it was run: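 Primary human vascular co-culture (umbilical vein endothelium with peripheral blood mononuclear cells) exposed to test chemical for 24 h. CD69 levels quantified by fluorescence ELISA; DMSO served as negative control for bidirectional fitting.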

[15] = read-out: Monocyte Chemoattractant Protein-1 (MCP1), CCL2 (gene 6347); assay: BSK_SAg_MCP1: BioMAP Diversity Plus: SAg Assay for Monocyte Chemoattractant Protein-1 (MCP1) Biomarker Activity (AID 2283090); settings: primary human HUVEC with PBMC; actives raise or lower the signal
How it was run: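 Values derive from bidirectional fitting of ELISA-measured MCP1 against DMSO controls. Readings were taken 24 h after dosing human vascular endothelial cells co-cultured with peripheral blood mononuclear cells under superantigen stimulation.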

[16] = read-out: E-selectin (Homo sapiens) (UniProt P16581); assay: BSK_SAg_Eselectin: BioMAP Diversity Plus: SAg Assay for Eselectin Biomarker Activity (AID 2283091); settings: primary human HUVEC with PBMC; actives raise or lower the signal
How it was run: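 Human umbilical vein endothelial cells co-cultured with peripheral blood mononuclear cells, SAg system. E-selectin is measured by ELISA 24 h after dosing and fitted bidirectionally against DMSO. Cytotoxicity is checked by SRB staining of parallel cultures.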

[17] = read-out: Monokine induced gamma interferon (MIG), CXCL9 (gene 4283); assay: BSK_SAg_MIG: BioMAP Diversity Plus: SAg Assay for Monokine induced gamma interferon (MIG) Biomarker Activity (AID 2283092); settings: primary human HUVEC with PBMC; actives raise or lower the signal
How it was run: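 Endothelial cells and PBMC were co-cultured, exposed to test chemicals, and sampled 24 h later. MIG was measured by ELISA, and responses were fitted in both directions relative to DMSO.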

[18] = read-out: C-C motif chemokine 2 (Homo sapiens) (UniProt P13500); assay: BSK_KF3CT_MCP1: BioMAP Diversity Plus: KF3CT Assay for Monocyte Chemoattractant Protein 1 (MCP1/CCL2) Biomarker Activity (AID 2283073); settings: primary human keratinocytes with fibroblasts; actives raise or lower the signal
How it was run: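 Human keratinocyte–foreskin fibroblast co-culture; MCP-1 measured by ELISA 24 h after dosing. Bidirectional fit vs DMSO; cytotoxicity tracked by SRB total protein in parallel cultures.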

Measured: AC50

E-selectin (Homo sapiens), sequence (P16581 whole entry, looked up): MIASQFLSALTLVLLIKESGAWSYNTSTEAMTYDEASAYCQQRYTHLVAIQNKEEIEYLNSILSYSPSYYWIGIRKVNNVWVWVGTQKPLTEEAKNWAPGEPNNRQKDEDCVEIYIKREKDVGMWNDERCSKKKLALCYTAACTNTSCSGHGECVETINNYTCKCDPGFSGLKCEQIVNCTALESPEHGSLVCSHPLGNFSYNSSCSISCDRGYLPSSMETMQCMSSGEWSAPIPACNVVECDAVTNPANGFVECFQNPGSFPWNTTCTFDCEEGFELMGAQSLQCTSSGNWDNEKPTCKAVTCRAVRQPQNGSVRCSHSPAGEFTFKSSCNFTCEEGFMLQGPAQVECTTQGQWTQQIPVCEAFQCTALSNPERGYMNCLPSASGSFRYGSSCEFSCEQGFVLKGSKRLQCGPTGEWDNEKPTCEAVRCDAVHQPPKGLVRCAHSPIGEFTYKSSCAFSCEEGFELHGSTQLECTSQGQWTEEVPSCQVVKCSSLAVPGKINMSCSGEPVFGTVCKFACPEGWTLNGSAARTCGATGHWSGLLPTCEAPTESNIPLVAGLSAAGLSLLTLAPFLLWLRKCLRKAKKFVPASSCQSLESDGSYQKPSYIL
Tumor necrosis factor (Homo sapiens), sequence (P01375 whole entry, looked up): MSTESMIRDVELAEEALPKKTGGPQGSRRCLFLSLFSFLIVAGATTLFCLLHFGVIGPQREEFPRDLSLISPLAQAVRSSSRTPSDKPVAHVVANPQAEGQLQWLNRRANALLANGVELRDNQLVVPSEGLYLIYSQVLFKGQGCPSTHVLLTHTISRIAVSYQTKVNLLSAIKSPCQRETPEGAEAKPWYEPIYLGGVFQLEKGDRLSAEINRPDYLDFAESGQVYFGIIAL

CC(C)CC(C)O (stereo not drawn)
inactive: [1] | [2] | CD40, CD40 (gene 958) [3] | [4] | [5] | [6] | [7] | [8] | [9] | [10] | [11] | [12] | [13] | CD38, CD38 (gene 952) | CD40, CD40 (gene 958) [14] | CD69, CD69 (gene 969) | [15] | [16] | [17]

O=C(NO)C1(NS(=O)(=O)c2ccc(Oc3ccc(F)cc3)cc2)CCOCC1
active: [12] 3970 nM
inactive: [1] | [2] | CD40, CD40 (gene 958) [3] | [4] | [5] | [6] | [7] | [8] | [9] | [10] | [11] | [13] | CD38, CD38 (gene 952) | CD40, CD40 (gene 958) [14] | CD69, CD69 (gene 969) | [15] | [16] | [17]

O=c1[nH]cnc2c1ncn2[C@H]1CC[C@@H](CO)O1
inactive: [18] | [1] | [2] | CD40, CD40 (gene 958) [3] | [4] | [5] | [6] | [7] | [8] | [9] | [11] | [12] | [13] | CD38, CD38 (gene 952) | CD40, CD40 (gene 958) [14] | CD69, CD69 (gene 969) | [15] | [16] | [17]

Cn1c(=O)c2[nH]cnc2n(C)c1=O
inactive: [18] | [1] | [2] | CD40, CD40 (gene 958) [3] | [4] | [5] | [6] | [7] | [8] | [9] | [10] | [11] | [12] | [13] | CD40, CD40 (gene 958) [14] | CD69, CD69 (gene 969) | [15] | [16] | [17]

Cn1cc[nH]c1=S
inactive: [18] | [1] | [2] | CD40, CD40 (gene 958) [3] | [4] | [5] | [6] | [7] | [8] | [9] | [10] | [11] | [12] | [13] | CD40, CD40 (gene 958) [14] | CD69, CD69 (gene 969) | [15] | [16] | [17]

OC(Cn1cncn1)(Cn1cncn1)c1ccc(F)cc1F
inactive: [1] | [2] | CD40, CD40 (gene 958) [3] | [4] | [5] | [6] | [7] | [8] | [9] | [10] | [11] | [12] | [13] | CD38, CD38 (gene 952) | CD40, CD40 (gene 958) [14] | CD69, CD69 (gene 969) | [15] | [16] | [17]

c1ccc2c(c1)-c1cccc3c1c-2cc1ccccc13
inactive: [1] | [2] | CD40, CD40 (gene 958) [3] | [4] | [5] | [6] | [7] | [8] | [9] | [10] | [12] | [13] | CD38, CD38 (gene 952) | CD40, CD40 (gene 958) [14] | CD69, CD69 (gene 969) | [15] | [17]
active: [11] 552 nM | [16] 566 nM
